Test results as given in paper PMC7862700, “An all-to-all approach to the identification of sequence-specific readers for epigenetic DNA modifications on cytosine”.

Tests used:
Assay in all cases: DAPPL (digital affinity profiling via proximity ligation, sequencing); 10 mM Tris-HCl pH 7.5, 50 mM NaCl, 1 mM DTT, 4% glycerol, room temperature, 30 min; GST-TFs on glutathione beads, 16-mer random dsDNA library, 0.1% formaldehyde crosslink after washing; high values mean tight binding
[1] = target: T1, FLI1 (Homo sapiens, UniProt Q01543 1-452); details: protein: recombinant; tags: N-terminal GST; dsDNA, one strand shown
T1 sequence: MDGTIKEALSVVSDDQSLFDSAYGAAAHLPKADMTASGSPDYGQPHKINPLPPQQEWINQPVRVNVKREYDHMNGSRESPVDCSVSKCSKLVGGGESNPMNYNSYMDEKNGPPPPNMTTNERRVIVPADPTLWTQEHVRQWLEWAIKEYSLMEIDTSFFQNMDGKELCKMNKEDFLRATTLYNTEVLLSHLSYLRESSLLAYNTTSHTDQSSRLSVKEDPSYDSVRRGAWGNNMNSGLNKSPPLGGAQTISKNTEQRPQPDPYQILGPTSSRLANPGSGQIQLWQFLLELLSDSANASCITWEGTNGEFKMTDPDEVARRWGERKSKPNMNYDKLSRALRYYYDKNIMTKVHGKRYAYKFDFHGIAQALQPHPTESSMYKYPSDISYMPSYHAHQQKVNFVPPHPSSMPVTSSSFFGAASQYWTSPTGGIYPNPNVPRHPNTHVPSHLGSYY
Method in brief: (§1)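 Binding signal is given per hexamer as its read frequency for a factor divided by its frequency in the tag-only sample. GST-fused human transcription factors were expressed in yeast, captured on glutathione beads, barcoded with DNA and pooled with that sample, then incubated with 200 nmole of a 16-mer random double-stranded DNA library in Tris/NaCl/DTT/glycerol buffer for 30 min at room temperature. The pools were then washed, crosslinked, proximity-ligated, amplified by PCR and sequenced on an Illumina NextSeq500.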

[2] = target: T2, ELK1 (Homo sapiens, UniProt P19419 1-428); details: protein: recombinant; tags: N-terminal GST; dsDNA, one strand shown
T2 sequence: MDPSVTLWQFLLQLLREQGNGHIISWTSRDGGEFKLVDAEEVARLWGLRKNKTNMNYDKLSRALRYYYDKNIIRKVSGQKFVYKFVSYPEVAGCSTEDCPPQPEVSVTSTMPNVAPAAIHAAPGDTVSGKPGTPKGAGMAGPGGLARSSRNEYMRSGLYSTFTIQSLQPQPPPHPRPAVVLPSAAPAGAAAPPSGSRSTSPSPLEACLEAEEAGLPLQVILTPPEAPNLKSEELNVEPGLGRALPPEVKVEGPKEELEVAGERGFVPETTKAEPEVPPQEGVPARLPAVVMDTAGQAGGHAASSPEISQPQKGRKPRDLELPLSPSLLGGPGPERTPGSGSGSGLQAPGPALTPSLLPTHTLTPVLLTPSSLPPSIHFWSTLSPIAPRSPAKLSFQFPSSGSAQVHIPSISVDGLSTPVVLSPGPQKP
Method in brief: as §1

[3] = target: T3, GABPA (Homo sapiens, UniProt Q06546 1-454); details: protein: recombinant; tags: N-terminal GST; dsDNA, one strand shown
T3 sequence: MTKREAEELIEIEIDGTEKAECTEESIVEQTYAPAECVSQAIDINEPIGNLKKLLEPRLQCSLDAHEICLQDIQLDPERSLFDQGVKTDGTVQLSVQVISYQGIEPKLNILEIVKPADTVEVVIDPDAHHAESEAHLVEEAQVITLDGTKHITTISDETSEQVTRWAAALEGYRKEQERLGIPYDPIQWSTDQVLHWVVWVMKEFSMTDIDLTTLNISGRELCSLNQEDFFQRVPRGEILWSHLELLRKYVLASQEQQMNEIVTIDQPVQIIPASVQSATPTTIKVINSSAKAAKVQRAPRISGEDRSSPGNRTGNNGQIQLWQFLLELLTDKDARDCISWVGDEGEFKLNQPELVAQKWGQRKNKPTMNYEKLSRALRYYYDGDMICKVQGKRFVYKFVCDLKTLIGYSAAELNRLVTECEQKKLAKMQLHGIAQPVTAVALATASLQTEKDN
Method in brief: as §1

[4] = target: T4, ERG (Homo sapiens, UniProt P11308 1-479); details: protein: recombinant; tags: N-terminal GST; dsDNA, one strand shown
T4 sequence: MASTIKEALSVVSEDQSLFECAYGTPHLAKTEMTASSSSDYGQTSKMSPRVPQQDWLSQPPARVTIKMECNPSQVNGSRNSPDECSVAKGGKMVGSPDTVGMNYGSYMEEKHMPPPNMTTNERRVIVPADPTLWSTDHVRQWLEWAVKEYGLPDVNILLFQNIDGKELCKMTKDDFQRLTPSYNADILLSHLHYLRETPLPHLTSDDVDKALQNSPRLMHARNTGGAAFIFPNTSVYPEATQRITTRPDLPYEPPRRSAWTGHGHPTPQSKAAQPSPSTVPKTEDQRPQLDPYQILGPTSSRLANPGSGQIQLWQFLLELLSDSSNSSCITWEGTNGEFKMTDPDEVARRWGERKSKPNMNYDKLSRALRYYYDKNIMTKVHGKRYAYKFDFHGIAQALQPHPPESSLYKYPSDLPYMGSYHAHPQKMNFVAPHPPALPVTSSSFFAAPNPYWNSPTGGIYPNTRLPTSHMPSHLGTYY
Method in brief: as §1

[5] = target: ELF1 (Homo sapiens, UniProt P32519 1-619); details: protein: recombinant; tags: N-terminal GST; dsDNA, one strand shown
Method in brief: as §1

[6] = target: T5, EHF (Homo sapiens, UniProt Q9NZC4 1-300); details: protein: recombinant; tags: N-terminal GST; dsDNA, one strand shown
T5 sequence: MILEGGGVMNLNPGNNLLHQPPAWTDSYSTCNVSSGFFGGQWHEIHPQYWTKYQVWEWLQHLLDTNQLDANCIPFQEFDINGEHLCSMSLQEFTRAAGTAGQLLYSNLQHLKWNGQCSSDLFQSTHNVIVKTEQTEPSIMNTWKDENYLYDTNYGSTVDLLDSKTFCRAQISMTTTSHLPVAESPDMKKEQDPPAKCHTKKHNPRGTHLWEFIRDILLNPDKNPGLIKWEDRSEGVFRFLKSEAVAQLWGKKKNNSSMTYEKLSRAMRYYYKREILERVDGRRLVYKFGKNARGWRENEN
Method in brief: as §1

[7] = target: SPI1 (Homo sapiens, UniProt P17947 1-270); details: protein: recombinant; tags: N-terminal GST; dsDNA, one strand shown
Method in brief: as §1

[8] = target: SPIB (Homo sapiens, UniProt Q01892 1-262); details: protein: recombinant; tags: N-terminal GST; dsDNA, one strand shown
Method in brief: as §1

[9] = target: T6, ELK3 (Homo sapiens, UniProt P41970 1-407); details: protein: recombinant; tags: N-terminal GST; dsDNA, one strand shown
T6 sequence: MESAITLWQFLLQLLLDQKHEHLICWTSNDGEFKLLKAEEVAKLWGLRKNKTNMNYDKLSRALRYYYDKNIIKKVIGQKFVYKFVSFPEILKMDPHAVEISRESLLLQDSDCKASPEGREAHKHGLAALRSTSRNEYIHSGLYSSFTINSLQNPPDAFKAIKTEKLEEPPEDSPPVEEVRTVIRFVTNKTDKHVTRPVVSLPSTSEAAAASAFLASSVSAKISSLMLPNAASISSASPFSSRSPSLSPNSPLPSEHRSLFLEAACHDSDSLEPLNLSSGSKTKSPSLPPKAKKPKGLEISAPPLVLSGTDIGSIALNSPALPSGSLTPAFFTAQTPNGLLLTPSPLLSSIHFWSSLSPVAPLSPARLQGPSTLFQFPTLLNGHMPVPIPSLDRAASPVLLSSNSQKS
Method in brief: as §1

[10] = target: T7, FEV (Homo sapiens, UniProt Q99581 1-238); details: protein: recombinant; tags: N-terminal GST; dsDNA, one strand shown
T7 sequence: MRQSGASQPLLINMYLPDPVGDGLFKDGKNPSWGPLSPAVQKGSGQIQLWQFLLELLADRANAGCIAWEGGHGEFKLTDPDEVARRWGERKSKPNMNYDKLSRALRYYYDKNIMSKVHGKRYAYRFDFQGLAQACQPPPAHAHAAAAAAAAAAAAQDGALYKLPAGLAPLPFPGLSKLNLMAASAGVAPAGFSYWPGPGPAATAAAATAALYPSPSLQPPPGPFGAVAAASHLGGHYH
Method in brief: as §1

[11] = target: ETV5 (Homo sapiens, UniProt P41161 1-510); details: protein: recombinant; tags: N-terminal GST; dsDNA, one strand shown
Method in brief: as §1

[12] = target: HSF1 (Homo sapiens, UniProt Q00613 1-529); details: protein: recombinant; tags: N-terminal GST; chain copies: 3; dsDNA, one strand shown
Method in brief: as §1

[13] = target: T8, SPIC (Homo sapiens, UniProt Q8N5J4 1-248); details: protein: recombinant; tags: N-terminal GST; dsDNA, one strand shown
T8 sequence: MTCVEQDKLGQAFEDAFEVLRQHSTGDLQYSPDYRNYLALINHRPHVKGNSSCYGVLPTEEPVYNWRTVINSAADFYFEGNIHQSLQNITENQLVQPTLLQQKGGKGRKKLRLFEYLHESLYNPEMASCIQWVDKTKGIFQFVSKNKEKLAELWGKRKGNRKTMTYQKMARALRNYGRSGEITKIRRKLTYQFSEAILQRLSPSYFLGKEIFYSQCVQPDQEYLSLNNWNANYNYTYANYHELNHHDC
Method in brief: as §1

[14] = target: ELF4 (Homo sapiens, UniProt Q99607 1-663); details: protein: recombinant; tags: N-terminal GST; dsDNA, one strand shown
Method in brief: as §1

[15] = target: T9, ELK4 (Homo sapiens, UniProt P28324-2 1-405); details: protein: recombinant; tags: N-terminal GST; dsDNA, one strand shown
T9 sequence: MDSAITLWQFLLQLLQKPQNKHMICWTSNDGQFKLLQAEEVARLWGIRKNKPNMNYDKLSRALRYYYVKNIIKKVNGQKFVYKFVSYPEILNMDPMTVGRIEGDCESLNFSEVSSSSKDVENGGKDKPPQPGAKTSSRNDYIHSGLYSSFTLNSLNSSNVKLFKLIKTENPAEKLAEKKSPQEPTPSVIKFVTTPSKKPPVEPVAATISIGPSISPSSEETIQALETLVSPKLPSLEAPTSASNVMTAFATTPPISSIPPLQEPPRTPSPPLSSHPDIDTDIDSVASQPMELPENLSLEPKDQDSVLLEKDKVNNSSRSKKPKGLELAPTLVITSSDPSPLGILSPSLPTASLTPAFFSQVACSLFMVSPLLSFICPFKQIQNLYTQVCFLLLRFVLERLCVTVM
Method in brief: as §1

[16] = target: T10, ETV2 (Homo sapiens, UniProt O00321 1-342); details: protein: recombinant; tags: N-terminal GST; dsDNA, one strand shown
T10 sequence: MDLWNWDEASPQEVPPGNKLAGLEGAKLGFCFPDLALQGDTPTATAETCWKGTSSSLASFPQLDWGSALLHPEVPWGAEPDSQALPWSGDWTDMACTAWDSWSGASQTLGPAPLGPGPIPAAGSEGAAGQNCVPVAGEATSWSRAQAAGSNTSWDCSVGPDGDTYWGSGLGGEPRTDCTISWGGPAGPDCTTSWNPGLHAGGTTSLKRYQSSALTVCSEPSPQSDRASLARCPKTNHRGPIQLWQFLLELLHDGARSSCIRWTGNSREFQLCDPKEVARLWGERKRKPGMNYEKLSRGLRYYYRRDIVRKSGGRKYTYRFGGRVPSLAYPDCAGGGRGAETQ
Method in brief: as §1

[17] = target: T11, ELF3 (Homo sapiens, UniProt P78545 1-371); details: protein: recombinant; tags: N-terminal GST; dsDNA, one strand shown
T11 sequence: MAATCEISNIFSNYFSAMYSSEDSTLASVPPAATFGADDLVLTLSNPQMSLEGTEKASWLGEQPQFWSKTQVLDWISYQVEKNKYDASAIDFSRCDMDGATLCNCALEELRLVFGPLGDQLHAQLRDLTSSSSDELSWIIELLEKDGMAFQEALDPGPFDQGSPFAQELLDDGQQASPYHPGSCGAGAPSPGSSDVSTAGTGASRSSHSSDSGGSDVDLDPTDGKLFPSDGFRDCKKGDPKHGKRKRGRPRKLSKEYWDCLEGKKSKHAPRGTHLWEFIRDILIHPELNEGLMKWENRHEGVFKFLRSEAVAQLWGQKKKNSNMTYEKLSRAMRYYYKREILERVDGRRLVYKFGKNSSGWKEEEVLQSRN
Method in brief: as §1

[18] = target: CRX (Homo sapiens, UniProt O43186 1-299); details: protein: recombinant; tags: N-terminal GST; dsDNA, one strand shown
Method in brief: as §1

[19] = target: ETV1 (Homo sapiens, UniProt P50549 1-477); details: protein: recombinant; tags: N-terminal GST; dsDNA, one strand shown
Method in brief: as §1

Chain of ELF1 (P32519 whole entry): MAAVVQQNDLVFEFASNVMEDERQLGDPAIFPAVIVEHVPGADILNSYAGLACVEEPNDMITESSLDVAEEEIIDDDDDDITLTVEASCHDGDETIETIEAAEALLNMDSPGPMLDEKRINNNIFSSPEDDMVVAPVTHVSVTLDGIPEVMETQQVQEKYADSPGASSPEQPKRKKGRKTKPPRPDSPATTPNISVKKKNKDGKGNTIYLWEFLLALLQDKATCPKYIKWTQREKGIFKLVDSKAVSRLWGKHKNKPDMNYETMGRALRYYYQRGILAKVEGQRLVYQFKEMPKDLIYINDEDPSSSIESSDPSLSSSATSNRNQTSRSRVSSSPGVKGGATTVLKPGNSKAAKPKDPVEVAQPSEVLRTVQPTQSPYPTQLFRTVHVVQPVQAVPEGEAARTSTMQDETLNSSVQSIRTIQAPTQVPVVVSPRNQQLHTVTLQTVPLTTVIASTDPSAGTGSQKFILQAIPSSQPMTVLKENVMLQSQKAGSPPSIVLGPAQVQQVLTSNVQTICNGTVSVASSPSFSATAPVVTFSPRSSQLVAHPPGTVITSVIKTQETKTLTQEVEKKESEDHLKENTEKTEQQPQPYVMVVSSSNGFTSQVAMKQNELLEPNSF
Chain of SPIB (Q01892 whole entry): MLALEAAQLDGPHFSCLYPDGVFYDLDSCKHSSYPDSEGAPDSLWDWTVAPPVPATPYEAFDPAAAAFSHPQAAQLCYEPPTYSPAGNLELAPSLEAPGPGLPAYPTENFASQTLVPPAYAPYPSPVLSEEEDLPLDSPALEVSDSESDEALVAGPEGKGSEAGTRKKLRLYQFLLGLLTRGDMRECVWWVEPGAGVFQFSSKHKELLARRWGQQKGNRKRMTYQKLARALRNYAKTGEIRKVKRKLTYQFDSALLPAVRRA
Chain of ETV1 (P50549 whole entry): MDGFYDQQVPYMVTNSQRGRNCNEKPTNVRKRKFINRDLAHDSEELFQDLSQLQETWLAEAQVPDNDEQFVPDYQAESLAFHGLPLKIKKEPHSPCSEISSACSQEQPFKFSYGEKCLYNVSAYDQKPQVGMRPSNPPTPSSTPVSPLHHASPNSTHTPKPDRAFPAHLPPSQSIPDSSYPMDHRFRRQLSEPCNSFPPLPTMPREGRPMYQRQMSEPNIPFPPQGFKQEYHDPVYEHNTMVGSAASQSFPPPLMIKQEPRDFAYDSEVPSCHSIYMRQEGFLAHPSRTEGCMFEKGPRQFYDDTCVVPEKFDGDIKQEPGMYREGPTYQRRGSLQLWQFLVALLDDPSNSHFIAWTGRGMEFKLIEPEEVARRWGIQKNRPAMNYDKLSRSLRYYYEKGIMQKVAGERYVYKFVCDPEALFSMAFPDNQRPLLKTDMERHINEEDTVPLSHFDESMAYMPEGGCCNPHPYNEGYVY
Chain of HSF1 (Q00613 whole entry): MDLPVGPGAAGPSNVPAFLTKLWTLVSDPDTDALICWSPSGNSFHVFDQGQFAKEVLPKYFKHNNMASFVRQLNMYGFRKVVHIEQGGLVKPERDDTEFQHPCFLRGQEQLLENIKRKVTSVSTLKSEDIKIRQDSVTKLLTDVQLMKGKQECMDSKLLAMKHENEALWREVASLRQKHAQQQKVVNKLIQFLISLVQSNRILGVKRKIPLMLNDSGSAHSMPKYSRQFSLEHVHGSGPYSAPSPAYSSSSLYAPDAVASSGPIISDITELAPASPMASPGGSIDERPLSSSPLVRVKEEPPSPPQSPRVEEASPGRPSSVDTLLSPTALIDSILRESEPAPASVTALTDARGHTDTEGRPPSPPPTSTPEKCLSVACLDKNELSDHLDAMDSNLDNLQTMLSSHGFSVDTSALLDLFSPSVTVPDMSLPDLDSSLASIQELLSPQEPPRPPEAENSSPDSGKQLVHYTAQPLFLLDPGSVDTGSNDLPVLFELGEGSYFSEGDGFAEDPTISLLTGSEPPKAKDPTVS
Chain of CRX (O43186 whole entry): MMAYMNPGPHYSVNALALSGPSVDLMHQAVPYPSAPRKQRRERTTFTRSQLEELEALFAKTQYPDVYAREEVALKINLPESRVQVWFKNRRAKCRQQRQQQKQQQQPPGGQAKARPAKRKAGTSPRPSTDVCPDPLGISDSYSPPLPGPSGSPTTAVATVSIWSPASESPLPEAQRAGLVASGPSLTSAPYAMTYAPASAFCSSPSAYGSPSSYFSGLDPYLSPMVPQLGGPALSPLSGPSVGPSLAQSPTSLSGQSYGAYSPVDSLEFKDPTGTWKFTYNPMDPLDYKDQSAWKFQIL
Chain of ELF4 (Q99607 whole entry): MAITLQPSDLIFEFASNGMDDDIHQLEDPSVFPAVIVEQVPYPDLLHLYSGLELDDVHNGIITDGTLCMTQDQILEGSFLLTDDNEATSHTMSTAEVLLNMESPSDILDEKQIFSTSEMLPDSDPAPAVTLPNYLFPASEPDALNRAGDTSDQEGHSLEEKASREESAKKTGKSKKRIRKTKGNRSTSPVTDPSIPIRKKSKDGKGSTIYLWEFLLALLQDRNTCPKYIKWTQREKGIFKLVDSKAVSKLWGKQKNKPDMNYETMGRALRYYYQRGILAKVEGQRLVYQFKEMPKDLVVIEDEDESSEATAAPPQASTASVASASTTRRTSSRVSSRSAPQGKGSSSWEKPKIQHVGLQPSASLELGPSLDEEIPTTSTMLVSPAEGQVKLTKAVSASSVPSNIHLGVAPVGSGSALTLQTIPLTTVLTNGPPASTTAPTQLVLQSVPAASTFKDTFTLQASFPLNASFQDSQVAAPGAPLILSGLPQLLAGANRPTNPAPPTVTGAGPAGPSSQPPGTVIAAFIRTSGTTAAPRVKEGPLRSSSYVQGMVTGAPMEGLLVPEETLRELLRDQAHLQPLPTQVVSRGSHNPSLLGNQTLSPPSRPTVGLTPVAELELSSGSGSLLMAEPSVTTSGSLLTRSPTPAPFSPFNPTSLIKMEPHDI
Chain of ETV5 (P41161 whole entry): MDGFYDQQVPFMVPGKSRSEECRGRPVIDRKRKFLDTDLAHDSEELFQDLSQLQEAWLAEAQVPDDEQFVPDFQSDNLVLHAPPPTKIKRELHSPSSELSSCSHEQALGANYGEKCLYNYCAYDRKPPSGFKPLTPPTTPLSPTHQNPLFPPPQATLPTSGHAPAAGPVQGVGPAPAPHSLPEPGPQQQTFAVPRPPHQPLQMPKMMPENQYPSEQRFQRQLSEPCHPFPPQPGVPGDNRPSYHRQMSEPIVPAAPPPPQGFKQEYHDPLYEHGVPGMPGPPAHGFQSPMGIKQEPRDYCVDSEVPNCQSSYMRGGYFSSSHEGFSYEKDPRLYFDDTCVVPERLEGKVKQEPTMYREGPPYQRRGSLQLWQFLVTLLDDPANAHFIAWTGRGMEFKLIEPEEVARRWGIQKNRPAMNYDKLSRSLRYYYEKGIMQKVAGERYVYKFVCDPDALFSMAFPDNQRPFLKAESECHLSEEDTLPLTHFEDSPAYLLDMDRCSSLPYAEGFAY

CCTGTT
binding signal [1]: 1.79 fold enrichment (6-mer frequency, TF over GST control) | binding signal [2]: 1.63 fold enrichment (6-mer frequency, TF over GST control) | binding signal [3]: 1.73 fold enrichment (6-mer frequency, TF over GST control) | binding signal [4]: 1.72 fold enrichment (6-mer frequency, TF over GST control) | binding signal [5]: 1.75 fold enrichment (6-mer frequency, TF over GST control) | binding signal [6]: 1.76 fold enrichment (6-mer frequency, TF over GST control) | binding signal [7]: 2 fold enrichment (6-mer frequency, TF over GST control) | binding signal [8]: 1.75 fold enrichment (6-mer frequency, TF over GST control) | binding signal [9]: 1.94 fold enrichment (6-mer frequency, TF over GST control) | binding signal [10]: 1.67 fold enrichment (6-mer frequency, TF over GST control) | binding signal [11]: 1.79 fold enrichment (6-mer frequency, TF over GST control) | binding signal [12]: 1.2 fold enrichment (6-mer frequency, TF over GST control) | binding signal [13]: 1.91 fold enrichment (6-mer frequency, TF over GST control) | binding signal [14]: 1.72 fold enrichment (6-mer frequency, TF over GST control) | binding signal [15]: 1.55 fold enrichment (6-mer frequency, TF over GST control) | binding signal [16]: 1.62 fold enrichment (6-mer frequency, TF over GST control) | binding signal [17]: 1.62 fold enrichment (6-mer frequency, TF over GST control) | binding signal [18]: 1.21 fold enrichment (6-mer frequency, TF over GST control) | binding signal [19]: 1.69 fold enrichment (6-mer frequency, TF over GST control)
